# From PubChem
# A selection: hits, their analogues and other compounds. The true share with any hit is near 1.1%.
# AI-2 QS modul: Vibrio harveyi AI-2 quorum sensing modulation | activity change, % at 7.5 µM | 300,000 tested, 0.4% active | Vibrio harveyi JMH597 AI-2 luminescence/OD600 ratio, 9 h; active compounds read low; strain lacks LuxN and CqsS sensors; 0 = neutral-control median | AID 2094; in the data active means activity change below about -75%, passing the limit was not always enough;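 further: luminescence divided by OD600 gain over 9 h not by final OD600 alone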
# VLA-4 inh: inhibition in a human VLA-4 binding assay | inhibition, % (about 7 µM as worked out from the volumes in the protocol) | AID 2557 | 330,000 tested, 0.2% active | P13612 | VLA-4 expressing cells, ligand binding flow cytometry; in the data active means inhibition above about 50%
# DSG3 Ab inh: human desmoglein-3 autoantibody binding inhibition; AID 588358; binding (percent of control), % at 10 µM; 310,000 tested, 0.48% active; DSG3-coupled beads, scFv-anti-DSG3-GFP binding, flow cytometry; active compounds read low;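 active means binding more than 3 SD below its plate's average and above zero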;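 further: hits lower antibody fragment binding to DSG3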
# Target sequence (P32926 whole entry, looked up, the tested form may be a part): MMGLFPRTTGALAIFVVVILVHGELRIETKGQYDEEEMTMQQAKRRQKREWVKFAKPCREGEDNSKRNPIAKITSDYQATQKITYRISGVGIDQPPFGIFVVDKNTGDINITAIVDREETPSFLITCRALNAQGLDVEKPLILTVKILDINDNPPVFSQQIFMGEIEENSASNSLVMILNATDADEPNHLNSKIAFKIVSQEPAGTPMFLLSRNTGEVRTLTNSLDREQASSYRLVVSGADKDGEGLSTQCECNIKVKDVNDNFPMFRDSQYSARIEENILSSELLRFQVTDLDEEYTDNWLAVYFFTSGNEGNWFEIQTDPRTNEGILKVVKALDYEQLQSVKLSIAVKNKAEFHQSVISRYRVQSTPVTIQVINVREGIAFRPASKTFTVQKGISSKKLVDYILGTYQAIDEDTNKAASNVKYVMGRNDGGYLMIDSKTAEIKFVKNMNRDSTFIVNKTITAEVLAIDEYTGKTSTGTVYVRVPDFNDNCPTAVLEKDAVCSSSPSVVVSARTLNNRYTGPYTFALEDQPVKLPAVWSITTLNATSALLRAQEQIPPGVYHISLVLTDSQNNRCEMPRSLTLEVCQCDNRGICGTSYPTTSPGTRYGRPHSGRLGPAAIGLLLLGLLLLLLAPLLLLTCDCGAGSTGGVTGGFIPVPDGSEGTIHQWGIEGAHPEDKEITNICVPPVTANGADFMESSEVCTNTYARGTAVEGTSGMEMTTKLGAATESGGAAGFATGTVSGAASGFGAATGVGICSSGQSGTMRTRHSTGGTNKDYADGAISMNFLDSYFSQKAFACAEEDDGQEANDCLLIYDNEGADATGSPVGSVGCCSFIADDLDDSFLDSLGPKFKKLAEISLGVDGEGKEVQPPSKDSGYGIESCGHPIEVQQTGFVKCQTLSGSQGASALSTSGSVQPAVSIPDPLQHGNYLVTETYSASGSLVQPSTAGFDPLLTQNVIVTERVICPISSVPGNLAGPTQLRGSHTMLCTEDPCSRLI
# NTR1 ag: NTR1 (human) agonism; P30989; NTR1-U2OS beta-arrestin-GFP spot imaging, agonist mode; activation, % at 20 µM; 330,000 tested, 0.17% active;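 active means activation at or above 40% of the spot to cytoplasm intensity ratio, with at least 20 cells analyzed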
# A number is an active result; - = inactive; . = no result shown.
SMILES,AI-2 QS modul,VLA-4 inh,DSG3 Ab inh,NTR1 ag
NC(=O)C1=CC2C3C=CC2(O)C(=O)OC3O1 (stereo unspecified),.,.,-,.
Cc1c(Cl)cccc1NC(=S)N1CCN(c2ccc([N+](=O)[O-])cn2)CC1,-,-,90.5,-
O=C(Cn1cc(S(=O)(=O)N2CCCC2)c(S(=O)(=O)N2CCCC2)c1)NCc1ccco1,-,-,.,-
COc1ccc(NS(=O)(=O)c2cc([N+](=O)[O-])ccc2N/N=C/c2c(C)[nH]c3ccccc23)cc1,.,.,-,.
CCN(CC(=O)NCc1ccc(F)cc1)CC(=O)Nc1cc(S(=O)(=O)N(C)C)ccc1C,.,-,-,-
Cc1nc2c(cc1C(=O)N/N=C/c1ccc([N+](=O)[O-])cc1)c(=O)n(C)c(=O)n2C,-,-,-7.8,-
O=C(CCN1C(=O)/C(=C/c2cccc(Br)c2)SC1=S)NNC(=O)c1cccnc1,-,-,83,-
O=C(Nc1ccc(F)c(Cl)c1)c1ccc2c(c1)OCO2,-,-,-,-
Cc1nc(C(=O)O)cc([N+](=O)[O-])c1C,.,.,-,.
COc1ccc(NC(=O)CON=CC(=O)Nc2ccc(C)cc2)c(OC)c1,.,-,.,-
COc1ccc(S(N)(=O)=O)cc1C(=O)NC1CCCc2ccccc21 (stereo unspecified),.,-,-38.5,-
CCN(CC)c1ccc(S(=O)(=O)N2CCOCC2)cc1NC(=O)CNCc1cccc(Cl)c1,.,.,-,.
Nc1nonc1-n1nnc(C(=O)N/N=C/c2ccc(OCc3ccccc3F)cc2)c1CN1CCCCC1,-,-,-3.4,-
CN(/N=C/c1ccc(-c2ccc([N+](=O)[O-])cc2)o1)c1ccccc1,-,-,-,-
COc1ccc2c(CN3CCN(Cc4ccccc4)CC3)cc(=O)oc2c1,.,.,-,.
N#CC1=C(N)Oc2cc(N)ccc2C1c1ccc(F)cc1F (stereo unspecified),.,-,-,-
c1cncc(-c2nc3ccccc3o2)c1,-,-,-,-
CCNC(=O)CN1C(=O)NC2(CCOc3ccccc32)C1=O (stereo unspecified),-,-,-,-
O=C(COc1ccccc1)Nc1nnc(-c2ccc(Cl)cc2)o1,-89.6,-,-,-
COc1ccc(C(C#N)=Cc2cccc(OC)c2OC)cc1,.,.,-,.
CCC(CC)c1nnc(NC(=O)c2ccc3ccccc3n2)s1,-,-,13,-
O=C(/C=C/c1ccccc1O)c1ccco1,-,-,-,-
Nc1ccc(S(=O)(=O)NN=CC=Cc2ccccc2[N+](=O)[O-])cc1,.,.,-,.
Clc1ccccc1/C=C/c1nc(-c2cccnc2)no1,-,-,-,-
CC(C)Cc1nnc(NC(=O)C2CCCN(C(=O)c3ccc(Cl)cc3)C2)s1 (stereo unspecified),.,.,-,.
SMILES,AI-2 QS modul,VLA-4 inh,DSG3 Ab inh,NTR1 ag
CC1CN(c2sc(S(C)(=O)=O)nc2S(=O)(=O)c2ccc(Cl)cc2)CC(C)O1 (stereo unspecified),-,-,75,-
O=C1C=C(O)c2c(O)cc(O)c(O)c2C1=O,-,-,78.8,-
CC(=O)N1CC2(CC(c3ccccc3F)=NO2)CN1c1ccc(Cl)cc1 (stereo unspecified),.,.,-,.
Cc1ccc(NP(=O)(c2ccc(N(C)C)cc2NC(=O)c2cccs2)N2CCOCC2)cc1Cl (stereo unspecified),-,-,85.3,-
C=CCOc1ccc(/C=C2\SC(=S)N(NS(=O)(=O)c3ccccc3)C2=O)cc1,-86.2,-,-,-
Cc1nc2ccc(NC(=O)CCS(=O)(=O)c3ccc(Cl)cc3)cc2s1,-,-,-174,-
CCC(=O)c1ccc(OCC(=O)Nc2ccc3c(c2)OCCO3)cc1,.,-,-3.4,-
NNC(=O)c1cc(-c2cccs2)nc2ccccc12,-,-,-,-
O=C(CCc1ccccc1Cl)NC1CCCN(c2ccc(C(F)(F)F)cn2)C1 (stereo unspecified),-,-,82.3,-
O=C(CN1CCN(c2ccccc2O)CC1)Nc1cc([N+](=O)[O-])ccc1Cl,-,-,-,-
COc1cccc(-c2nc(N3CCCCC3C)c3ccccc3n2)c1O (stereo unspecified),-,-,-,-
CO[C@H]1C=CO[C@@]2(C)Oc3c(C)c(O)c4c(O)c(c(C=NN5CCN(C6CCCC6)CC5)c(O)c4c3C2=O)NC(=O)C(C)=CC=C[C@H](C)[C@H](O)[C@@H](C)[C@@H](O)[C@@H](C)[C@H](OC(C)=O)[C@@H]1C,-185.1,.,.,-
O=C(CCc1ccccc1)c1c(O)cc(O)cc1O,-81.1,-,-,-
CC(=O)C1=C(C)NC(SCC(=O)c2ccc(Cl)cc2)=C(C#N)C1c1ccco1 (stereo unspecified),-,-,-,-
O=C(/C=C/Nc1ccc(Oc2ccccc2)cc1)c1ccco1,-,-,14,-
CCN(CC)c1ccc(/C=N/N2C(=O)c3ccccc3C2=O)cc1,-,-,63,-
ClC(Cl)c1nnc(-c2ccccc2)c(-c2c[nH]c3ccccc23)n1,-77.2,-,-,-
Nc1c(-c2cccs2)cnn1-c1nc(-c2ccc(F)cc2)cs1,-,-,-16,-
CCN(CC)c1ccc(C(=O)OCc2cc(=O)oc3cc(O)ccc23)cc1,-,-,86,-
O=P(c1ccccc1)(c1ccccc1)c1ccccc1C(Br)Br,.,.,-,.
COCOCCn1cc(CN2CCS(=O)(=O)N(Cc3ccc(-c4ccc(OC)c(OC)c4)cc3)C(C)C2=O)nn1 (stereo unspecified),.,.,-,.
CCCOC(=O)C1=C(C)NC(=O)NC1c1cccc2ccccc12 (stereo unspecified),-,-,2.5,-
O=C(O)c1cccc(Nc2nc(-c3ccc([N+](=O)[O-])cc3)nc3ccccc23)c1,-,-,-,-
Fc1ccc2nc(C3CCCCN3Cc3nc(CC4CC4)no3)[nH]c2c1 (stereo unspecified),-,-,2.2,-
CCN(CC(=O)Nc1cccc(OC)c1)c1ncnc2sc(C)c(C)c12,-,-,-,-
SMILES,AI-2 QS modul,VLA-4 inh,DSG3 Ab inh,NTR1 ag
Cn1cccc1/C=N\NC(=O)C1COc2ccc(C(C)(C)C)cc2O1 (stereo unspecified),-,-,23.8,-
Cc1ccc(C(=O)N(CC(=O)NC2CCCC2)c2ccccc2F)s1,.,.,-,.
Fc1ccc(/C=C2\CCCC3=C2Nc2ncnn2C3c2ccc(F)cc2)cc1 (stereo unspecified),-,-,-,46
COc1cc(N=Nc2ccc(C)cc2S(N)(=O)=O)c(C)cc1N,.,.,-,.
COc1ccc(NC(=O)COC(=O)CCc2ccccc2)c(OC)c1,-,-,48,-
COc1ccc(NC(=O)c2ccc3c(c2)OCO3)cc1Cl,-,-,46.1,-
CC(=O)C1=C(C)NC(SCC(=O)c2ccc(Cl)cc2Cl)=C(C#N)C1c1ccco1 (stereo unspecified),-,-,77,-
